# In PubChem BioAssay:
# “And” between values parts separate entries of the source, which are not always exact repeats. Equal entries are not always repeated. Results filed as inconclusive are left out. The source made the active and inactive calls.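 The calls were made as follows, unless noted: active = normalized viability below 100% at a tested concentration; inactive = the rest.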
# Assays:
# [1] = viability loss in pontine glioma line – cell-based, SU-DIPG-XXV, MIPE5.0, CellTiter-Glo, qHTS, dose response (AID 1347065; cut-off not given, nearly all actives have AC50 up to about 26 µM;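 also: cells exposed to compound for 48 hours before ATP readout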); conditions: CellTiter-Glo ATP luminescence
# [2] = growth inhibition of DIPG cells – cell-based, MIPE4.0 library, CellTiter-Glo luminescence, qHTS (AID 1347066; cut-off not given, nearly all actives have AC50 up to about 30 µM;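 also: cells exposed to compound for 48 hours before readout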); conditions: SU-DIPG-VI viability, CellTiter-Glo ATP luminescence
# [3] = JHH-DIPG-1 glioma cell viability, MIPE5.0 library, CellTiter-Glo luminescence, qHTS (AID 1347067; cut-off not given, nearly all actives have AC50 up to about 26 µM;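 also: cells exposed to compound for 48 hours before readout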); conditions: JHH-DIPG-1 glioma viability, CellTiter-Glo ATP luminescence
# [4] = viability loss with induced miR-34 in A549 – imaging, A549 dox-inducible miR-34, nuclei and caspase counts, primary screen (AID 1347080;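 active = compounds whose cell count with miR-34 switched on is under 0.7 times the count with it off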); conditions: A549 miR-34 inducible, Hoechst nuclei count, 48 h
# [5] = MELAS cybrid and Rieske KO viability enhancers – cell-based, MELAS cybrids, Rieske KO mouse fibroblasts, CellTiter-Glo, primary screen (AID 1508586;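 active = mean z-score across replicates of 1.96 or higher in either the MELAS or the Rieske mutant cell line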;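 also: z relative to plate mean and SD of compound and empty wells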); conditions: low glucose
# [6] = growth inhibition of DIPG cells – cell-based, MIPE5.0 library, qHTS (AID 1347068; cut-off not given, nearly all actives have IC50 up to about 30 µM); conditions: SU-DIPG-XXV viability
# [7] = blockers of cellular phospholipid synthesis – cell-based, LOPAC library, screen 4, primary screen (AID 1347384; call rule not given here); conditions: animal cells, phospholipid biosynthesis inhibition screen; at 10 µM
# [8] = compounds altering HSF1 focus formation in cells – imaging, Selleck Cancer Library (AID 1347162; in the data active = plate-normalised HSF1 focus index below about 0.46); conditions: human cells, HSF1 nuclear foci imaging, at 10 µM; SSMD: measured here: HSF1 foci SSMD mean; cell count: measured here: cell number; plate-normalised HSF1 focus index: stronger effect = lower value
# [9] = chitosan synthesis blockers in C. neoformans – flow cytometry, Cibacron Brilliant Red staining (AID 1347148; call rule not given here;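 also: compound exposure lasted three days at 37 degrees C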); conditions: Cryptococcus neoformans chitosan, stronger effect = lower value; at 10 µM unless noted
# [10] = drug combination growth inhibition, ovarian cancer – cell-based, oncology-focused library, rucaparib conditional, profiling panel (AID 1508598); conditions: patient-derived ovarian cancer cells, CellTiter-Glo viability, 144 h, stronger effect = lower value
# [11] = stronger effect = lower value, cell number ratio, induced over uninduced
# [12] = measured here: relative caspase fold change +Dox/-Dox
# [13] = measured here: total cells with miR-34 induction, stronger effect = lower value
# [14] = measured here: total cells without miR-34 induction
# [15] = MELAS cybrid survival, CellTiter-Glo 48 h, stronger effect = higher value
# [16] = Rieske KO mouse fibroblast survival, CellTiter-Glo 72 h
compound,measurement,setting,value
Oc1ccc(OCc2ccccc2)cc1,outcome,[1],inactive
same,outcome,[2],inactive
same,outcome,[3],inactive
same,fold change,[4]; [11],0.78 (inactive) and 0.903 (inactive)
same,fold change,[4]; [12],1.95 and 0.958
same,cell count,[4]; [13],2470 and 5720
same,cell count,[4]; [14],3170 and 6340
same,z-score,[5]; [15],-0.263 (inactive) and 1.74 (inactive)
same,z-score,[5]; [16],0.599 and -0.357
Nc1[nH]c(=O)ncc1F,outcome,[1],inactive
same,outcome,[2],inactive
same,outcome,[3],inactive
same,outcome,[6],inactive
same,z-score,[5]; [15],-0.163 (inactive) and 0.671 (inactive)
same,z-score,[5]; [16],0.841 and -0.221
O=NN(CCCl)C(=O)NCCCl,outcome,[1],inactive
same,outcome,[3],inactive
same,outcome,[6],inactive
same,fold change,[4]; [11],0.948 (inactive) and 0.902 (inactive)
same,fold change,[4]; [12],1.47 and 4.57
same,cell count,[4]; [13],8130 and 9540
same,cell count,[4]; [14],8570 and 10600
same,outcome,[7],inactive
CN(CCOc1ccc(NS(C)(=O)=O)cc1)CCc1ccc(NS(C)(=O)=O)cc1,outcome,[1],inactive
same,outcome,[2],inactive
same,outcome,[6],inactive
same,outcome,[7],inactive
same,z-score,[5]; [15],-0.0974 (inactive) and 0.133 (inactive) and -0.631 (inactive)
same,z-score,[5]; [16],-0.727 and -0.208 and -0.315
COc1cc(OC)c(C(=O)CCCN2CCCC2)c(OC)c1,outcome,[1],inactive
same,outcome,[2],inactive
same,outcome,[6],inactive
same,fold change,[4]; [11],0.858 (inactive) and 0.948 (inactive) and 0.902 (inactive)
same,fold change,[4]; [12],1.32 and 1.94 and 0.958
same,cell count,[4]; [13],8900 and 10500 and 8390
same,cell count,[4]; [14],10400 and 11000 and 9300
same,z-score,[5]; [15],-0.379 (inactive) and 0.339 (inactive)
same,z-score,[5]; [16],-0.346 and 0.199
COC1=C(OC)C(=O)C(CCCCCCCCCCO)=C(C)C1=O,outcome,[1],inactive
same,AC50,[2],23.5 µM (active)
same,outcome,[6],inactive
same,fold change,[4]; [11],0.841 (inactive) and 0.881 (inactive) and 0.889 (inactive)
same,fold change,[4]; [12],1.87 and 0.941 and 1.43
same,cell count,[4]; [13],8540 and 8000 and 9340
same,cell count,[4]; [14],10200 and 9080 and 10500
same,z-score,[5]; [15],-0.358 (inactive) and -0.43 (inactive) and 0.294 (inactive)
same,z-score,[5]; [16],0.303 and 0.0167 and -0.141
CCN1CCN(C(=O)N[C@@H](C(=O)N[C@@H]2C(=O)N3C(C(=O)O)=C(CSc4nnnn4C)CS[C@H]23)c2ccc(O)cc2)C(=O)C1=O,outcome,[1],inactive
same,outcome,[3],inactive
same,outcome,[6],inactive
same,fold change,[4]; [11],0.863 (inactive) and 0.844 (inactive)
same,fold change,[4]; [12],1.41 and 1.35
same,cell count,[4]; [13],7800 and 9270
same,cell count,[4]; [14],9050 and 11000
same,z-score,[5]; [15],-0.583 (inactive) and -0.0634 (inactive)
same,z-score,[5]; [16],-0.0146 and -0.684
NNc1nncc2ccccc12,outcome,[1],inactive
same,outcome,[2],inactive
same,outcome,[3],inactive
same,fold change,[4]; [11],1.01 (inactive) and 0.821 (inactive)
same,fold change,[4]; [12],1.23 and 1.05
same,cell count,[4]; [13],10000 and 10300
same,cell count,[4]; [14],9890 and 12600
same,outcome,[7],inactive
CNNCc1ccc(C(=O)NC(C)C)cc1,outcome,[1],inactive
same,outcome,[3],inactive
same,outcome,[6],inactive
same,fold change,[4]; [11],0.927 (inactive) and 0.93 (inactive) and 0.882 (inactive)
same,fold change,[4]; [12],0.658 and 1.32 and 1.82
same,cell count,[4]; [13],8930 and 9660 and 9580
same,cell count,[4]; [14],9640 and 10400 and 10900
same,SSMD,[8],2.76
same,cell count,[8],7850
same,plate-normalised HSF1 focus index,[8],1.17 (inactive)
same,z-score,[5]; [15],-0.384 (inactive) and 0.576 (inactive)
same,z-score,[5]; [16],-1.08 and 0.362
CC(N)C12CC3CC(CC(C3)C1)C2 (stereo not given),outcome,[1],inactive
same,outcome,[2],inactive
same,outcome,[6],inactive
CN(Cc1cnc2nc(N)nc(N)c2n1)c1ccc(C(=O)N[C@@H](CCC(=O)O)C(=O)O)cc1,AC50,[1],417 nM (active)
same,outcome,[3],inactive
same,outcome,[6],inactive
same,fold change,[4]; [11],1.49 (inactive) and 1.21 (inactive) and 1.07 (inactive)
same,fold change,[4]; [12],1.22 and 0.656 and 1.41
same,cell count,[4]; [13],2980 and 3110 and 5280
same,cell count,[4]; [14],2000 and 2580 and 4920
same,fold fluorescence,[9],3.97 [at 117.8 µM] (inactive)
same,SSMD,[8],2.25
same,cell count,[8],7580
same,plate-normalised HSF1 focus index,[8],1.08 (inactive)
same,outcome,[7],inactive
same,z-score,[5]; [15],1.68 (inactive)
same,z-score,[5]; [16],-0.369
same,viability,"[10]; at 0.000305 µM, OCI-C5x cells, with rucaparib 10 µM, 100% = cells with rucaparib alone",110% (inactive)
same,viability,"[10]; at 0.000305 µM, OCI-C5x cells, without rucaparib",111% (inactive)
same,viability,"[10]; at 0.000305 µM, OCI-P5x cells, with rucaparib 20 µM, 100% = cells with rucaparib alone",113% (inactive)
same,viability,"[10]; at 0.000305 µM, OCI-P5x cells, without rucaparib",112% (inactive)
same,viability,"[10]; at 0.00122 µM, OCI-C5x cells, with rucaparib 10 µM, 100% = cells with rucaparib alone",104% (inactive)
same,viability,"[10]; at 0.00122 µM, OCI-C5x cells, without rucaparib",91.8% (active)
same,viability,"[10]; at 0.00122 µM, OCI-P5x cells, with rucaparib 20 µM, 100% = cells with rucaparib alone",111% (inactive)
same,viability,"[10]; at 0.00122 µM, OCI-P5x cells, without rucaparib",109% (inactive)
same,viability,"[10]; at 0.00488 µM, OCI-C5x cells, with rucaparib 10 µM, 100% = cells with rucaparib alone",113% (inactive)
same,viability,"[10]; at 0.00488 µM, OCI-C5x cells, without rucaparib",106% (inactive)
same,viability,"[10]; at 0.00488 µM, OCI-P5x cells, with rucaparib 20 µM, 100% = cells with rucaparib alone",111% (inactive)
same,viability,"[10]; at 0.00488 µM, OCI-P5x cells, without rucaparib",111% (inactive)
same,viability,"[10]; at 0.0195 µM, OCI-C5x cells, with rucaparib 10 µM, 100% = cells with rucaparib alone",105% (inactive)
same,viability,"[10]; at 0.0195 µM, OCI-C5x cells, without rucaparib",103% (inactive)
same,viability,"[10]; at 0.0195 µM, OCI-P5x cells, with rucaparib 20 µM, 100% = cells with rucaparib alone",103% (inactive)
same,viability,"[10]; at 0.0195 µM, OCI-P5x cells, without rucaparib",105% (inactive)
same,viability,"[10]; at 0.0781 µM, OCI-C5x cells, with rucaparib 10 µM, 100% = cells with rucaparib alone",59.6% (active)
same,viability,"[10]; at 0.0781 µM, OCI-C5x cells, without rucaparib",35.7% (active)
same,viability,"[10]; at 0.0781 µM, OCI-P5x cells, with rucaparib 20 µM, 100% = cells with rucaparib alone",110% (inactive)
same,viability,"[10]; at 0.0781 µM, OCI-P5x cells, without rucaparib",98.3% (active)
same,viability,"[10]; at 0.313 µM, OCI-C5x cells, with rucaparib 10 µM, 100% = cells with rucaparib alone",18.2% (active)
same,viability,"[10]; at 0.313 µM, OCI-C5x cells, without rucaparib",17.2% (active)
same,viability,"[10]; at 0.313 µM, OCI-P5x cells, with rucaparib 20 µM, 100% = cells with rucaparib alone",104% (inactive)
same,viability,"[10]; at 0.313 µM, OCI-P5x cells, without rucaparib",93.3% (active)
same,viability,"[10]; at 1.25 µM, OCI-C5x cells, with rucaparib 10 µM, 100% = cells with rucaparib alone",17.8% (active)
same,viability,"[10]; at 1.25 µM, OCI-C5x cells, without rucaparib",16.5% (active)
same,viability,"[10]; at 1.25 µM, OCI-P5x cells, with rucaparib 20 µM, 100% = cells with rucaparib alone",101% (inactive)
same,viability,"[10]; at 1.25 µM, OCI-P5x cells, without rucaparib",90.7% (active)
same,viability,"[10]; at 5 µM, OCI-C5x cells, with rucaparib 10 µM, 100% = cells with rucaparib alone",27.2% (active)
same,viability,"[10]; at 5 µM, OCI-C5x cells, without rucaparib",26% (active)
same,viability,"[10]; at 5 µM, OCI-P5x cells, with rucaparib 20 µM, 100% = cells with rucaparib alone",94% (active)
same,viability,"[10]; at 5 µM, OCI-P5x cells, without rucaparib",87.3% (active)
